# Measured values reported in PubChem BioAssay (NCATS).
# Results filed as inconclusive are left out. Unmarked numbers belong to inactive results. Active and inactive are the calls of the source. Calls come from the whole dose curve; as a rule, active = well fitted cell-killing curve with a large enough effect; inconclusive = small, poorly fitted or top-dose-only effect, or effect the other way; inactive = flat fitted curve, though single readings scatter.
# Experiment: UWB1.289-WTBRCA1 Cancer Cell Toxicity qHTS against the NCATS CANVASS Library (AID 1347354)
# Settings: UWB1.289-WTBRCA1 viability, CellTiter-Glo luminescence, 72 h; series mostly up to 38.3 µM; activity change, negative = cytotoxicity: at the top concentration
# Outline: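 Cells at 1000/well were given compound 4 h after plating in an 11-point series. Viability was read by CellTiter-Glo luminescence after 72 h at 37 degrees C.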
# % is set by controls: 0 for no effect and ±100 for the full control effect; potency is the fitted concentration of half-maximal effect.
Structure (SMILES),"activity change, negative = cytotoxicity [%]",Potency,outcome
COc1ccc2[nH]c3c(c2c1)CCN1C[C@H]2C[C@@H](OC(=O)c4cc(OC)c(OC)c(OC)c4)[C@H](OC)[C@@H](OC)[C@H]2C[C@H]31,-0.13,–,–
O[C@H]1c2ccccc2-c2c3c(cc4c2[C@@H]1NCC4)OCO3,1.19,–,–
CC(C)=CC[C@H]1C[C@@]2(CC=C(C)C)C(=O)[C@](CC=C(C)C)(C(=O)C(C(=O)c3ccccc3)=C2O)C1(C)C,–,11.8 µM (active),–
C[C@]12CC[C@]3(C1)[C@H](CC2=O)C[C@@H](OC(=O)c1ccccc1)[C@H]1[C@](C)(C(=O)O)CCC[C@@]13C,-1.28,–,–
CC(=O)O[C@H]1c2ccccc2-c2c3c(cc4c2[C@@H]1N(C(C)=O)CC4)OCO3,-22.1,–,–
C=C[C@](Cl)(CBr)CCC=C(C)C,–,–,inactive
C=C1CC[C@@H](Br)C(C)(C)[C@]12CC=C(C)C(=O)C2,0.0987,–,–
COc1cc2c(cc1OC)[C@@H](c1ccc3c(c1)OCO3)C(C)C(C)C2=O (stereo partly specified),-11.4,–,–
C[C@H]1C=C[C@H]2CCCC[C@@H]2[C@H]1C(=O)[C@H]1CC2=C(C(=O)O)CCN2C1=O,0.939,–,–
CC(C)[C@]12CC[C@@]3(C)[C@H](C)CC[C@H](O)[C@@]3(CC1)c1cc3c(cc12)[nH]c1ccccc13,-3.02,–,–
C/C=C1/CN2C3CC1C1C=CC(=O)N4c5ccccc5[C@@]3(C[C@@H]2C2=C[C@H]3C5CC6N(CC[C@@]67c6ccccc6N(C2=O)[C@@H]37)C/C5=C/C)[C@H]14 (stereo partly specified),–,16.7 µM (active),–
CC(C)=CCC[C@]12c3cc4c(cc3CC[C@@]1(C)[C@H](C)CC[C@@H]2O)[nH]c1ccccc14,1.35,–,–
C=C(C)CC[C@H](Cc1c(O)cc(O)c2c1O[C@H](c1ccc(O)cc1)CC2=O)C(=C)C,-25.8,–,–
C=CC(CCCCC)C1C(=O)NC(=O)C1C(=O)C1C2C(C)CC(C(=O)O)CC2CC1(O)C(=O)/C=C/C (stereo unspecified),-8.6,–,–
C[C@]12CCC[C@](C)(C(=O)O)[C@@H]1CC[C@@]1(C)c3cocc3CC[C@H]21,–,–,inactive
COc1c(O)cc2c(c1O)C(=O)c1c(coc1C)C2=O,–,–,inactive
CC(C)C[C@@H]1c2c(O)c(C=O)c(O)c(C=O)c2O[C@]2(C)C=C[C@@H](C(C)C)C[C@H]12,–,–,inactive
COc1cc2c(c(O)c1O)C(=O)c1c(coc1C)C2=O,–,18.8 µM (active),–
CO[C@H]1[C@@H](OC(=O)/C(C)=C\[C@@H]2O[C@@H]2[C@H]2O[C@H]2C)[C@H](O)[C@H](OCC23C[C@@H]4[C@H](C)CC[C@H]4C4(C=O)CC2C=C(C(C)C)C34C(=O)O)O[C@@H]1C (stereo partly specified),–,–,inactive
C/C=C/C1C=CC2CC(C)CC(C)C2C1C(=O)CC(=O)NC(CO)C/C=C/CCCCC (stereo unspecified),-16.2,–,–
CC[C@H]1[C@H](C)[C@H](c2cc(OC)c(OC)cc2OC)[C@@H](C)[C@H](c2cc(OC)c(OC)cc2OC)[C@@]12C=C(OC)C(=O)C=C2OC,3.47,–,–
